This passage reports PBM binding z-score results from the supplement of paper PMC6555819.

The test system of the assay is VDR homodimer (NR concentration 270 nM). Description: PBM binding z-score (relative to random genomic background probes); higher = stronger binding; sequences stand for … in GC…GCGATTGACAGCGTAGAATGAAGG
A digest of the protocol:
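Probes were double-stranded and carried 34-nt variable regions with direct-repeat seeds, single-nucleotide variants, half-site ablations and random human genomic background sequences, printed on custom Agilent 4×180K protein-binding microarrays. Arrays were incubated 1 h with ligand-free nuclear receptor dimers in PBS pH 7.4, 2% milk, 0.02% Triton X-100, 1 mM DTT, 0.2 mg/mL BSA and 0.4 mg/ml salmon testes DNA. Antibodies against each partner (one per run) detected binding, and scanned fluorescence was regression-normalized. Binding z-scores use the random background probes as reference.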
Regarding CGAACTAGGTCAGAACAGGACGGTGAAGGATGAT, the PBM binding z-score is -0.257.

Take CCTATTAGTTGACCAAAAGGGCAACCGAAGCTCG: the PBM binding z-score came out at 0.7.

The sequence ATATGTAGGTTACATCCGGGTCATTCCGGCTATG gave a PBM binding z-score of 2.99.

CCTACTGGGCCAAGATCATTGATCAGTCAAAGCA showed a PBM binding z-score of -0.179. The same measure for TCATATAGGTAAAGGTAAAAGTCGAACGATATGA: -0.0631; for ACAGACAGGTGATGACGGTAACTCAGGCTATCAT: -0.266. The same measure for ATCTCTATGTAAAGATAGTTCAGTGAATGCAAAT: 0.366. The sequence CGAACTTGGTCAGAACAGGACAGTGAAGGATGAT came in with a PBM binding z-score of -0.116. As for CCTACTGGGCCATTCAGAGCTCATTGATCATATG, the figure is -0.387; as for TCATGTAGATCAATAGAGGTTAAGAAAGTGCGCT, 0.637; as for TGGCAAAGTTCAAAGGTAACGTAAGTATCCACAC, 4.04. GGAACAAGGGCAAAGTTGATAGCATCTGTCGACG registered a PBM binding z-score of 0.766. As for GATACAGGGTCCAGGCCAGAGTACGCGTATTGAT, the PBM binding z-score is 0.607. As to GGAACGAGGGCATTCGAGCTGATAGCATGGCGAT, the PBM binding z-score was 1.53. As for CGAACTAGGTCAGAACAGGACAGCGAAGGATGAT, the figure is -0.0467; as for GCTTACGGGTCAAAGGTTATAGCATGAATAGAAT, 1.58; as for TGATATAGGTAAATGCTAGGTGAAAGTCCGATCT, -0.0449.

As for CCGAATGGGGCATAAGGTTACCATAAGCCAGCCC, the PBM binding z-score is -0.245. The same measure for CCTGGGAGGACAACAGGAGGTCAGAGCTGCCAGA: 1.37; for TCACATAGGTAATACAGGTGAAAGTCGGCATCTA: -0.296; for CCTCGGAGGACAGAAGGTCAGAGTTGTCCGCTTT: 0.396.

In turn, ATCTCTAGGTAAAGTTCGGTGAAAGATCGATAGA showed a PBM binding z-score of 0.916.
